Measurements as given in PubChem BioAssay (NCI).
This is part of a sample that, as a whole, favours compounds with a hit. Of some 83,000 tested, about 20% had one in any assay.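 Single-dose data. Exposure time 48 hours. Values below 10 considered active.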 Unmarked numbers belong to inactive results. Active and inactive are the calls of the source.

How the values were obtained:
Test in all cases: NCI-60 one-dose screen, 48 h (100 = growth as untreated, 0 = no growth, -100 = all killed)
Settings in all cases: 10 µM unless noted
NCI-H23 lung = test system: NCI-H23 lung
NCI-H226 lung = test system: NCI-H226 lung
NCI-H322M lung = test system: NCI-H322M lung
HOP-62 NSCLC = test system: HOP-62 NSCLC
NCI-H460 lung = test system: NCI-H460 lung
HOP-92 NSCLC = test system: HOP-92 NSCLC
NCI-H522 lung = test system: NCI-H522 lung
A549/ATCC NSCLC = test system: A549/ATCC NSCLC
786-0 renal = test system: 786-0 renal
COLO 205 colon = test system: COLO 205 colon
DU-145 prostate = test system: DU-145 prostate
K-562 leukemia = test system: K-562 leukemia
MALME-3M melanoma = test system: MALME-3M melanoma
MDA-MB-231 breast = test system: MDA-MB-231 breast
RXF 393 renal = test system: RXF 393 renal
SF-268 CNS = test system: SF-268 CNS
SF-295 CNS = test system: SF-295 CNS
SF-539 CNS = test system: SF-539 CNS
M14 melanoma = test system: M14 melanoma
UACC-257 melanoma = test system: UACC-257 melanoma

Structure (SMILES) | growth (NCI-H23 lung) | growth (NCI-H226 lung) | growth (NCI-H322M lung) | growth (HOP-62 NSCLC) | growth (NCI-H460 lung) | growth (HOP-92 NSCLC) | growth (NCI-H522 lung) | growth (A549/ATCC NSCLC) | growth (786-0 renal) | growth (COLO 205 colon) | growth (DU-145 prostate) | growth (K-562 leukemia) | growth (MALME-3M melanoma) | growth (MDA-MB-231 breast) | growth (RXF 393 renal) | growth (SF-268 CNS) | growth (SF-295 CNS) | growth (SF-539 CNS) | growth (M14 melanoma) | growth (UACC-257 melanoma)
CCCCCCCCCCCCCC1=NCCN1CCO | 72% | 95% | 93.5% | 58.9% | -68.9% (active) | 24.5% | 89% | 65.1% | 68.8% | -75% (active) | 116% | 5.11% (active) | 104% | 51.3% | 59.5% | 152% | 136% | -70% (active) | 2.59% (active) | –
COC(=S)SCN(CSC(=S)OC)c1ccc(Cl)cc1 | 80% | 69.9% | 76.1% | 76.9% | 87% | 74.7% | 79.9% | 81.6% | 94.3% | 111% | 110% | 90.1% | 75.1% | 66.1% | 95.3% | 94.2% | 84.8% | 84.8% | 77% | –
CCCCCCCCCC(=O)Oc1ccc(/C(=C(/C)Cc2cccc(OC)c2)c2ccc(OCCN(C)C)cc2)cc1 | 99.3% | 114% | 107% | 111% | 112% | 113% | 97% | 108% | 103% | 118% | 108% | 100% | 115% | 105% | 115% | 100% | 107% | 103% | 105% | 110%
Nc1c(C(=O)Nc2cccc3c2OCCO3)sc2nc3c(cc12)CN(Cc1ccccc1)CC3 | 85.4% | 82.5% | 94.3% | 72.5% | 53.4% | 83.4% | 29.3% | 79.3% | 87.1% | 90.9% | 86% | 20.1% | 68.1% | 66.4% | 71.8% | 74.2% | 39.7% | 65.2% | 54.6% | 83%
O=c1cc(-c2ccccc2)[nH]c2ccccc12 | 39.1% | 70.2% | 55.4% | 49% | 13.2% | 38.5% | -46.9% (active) | 19.1% | 32.3% | 5.72% (active) | 17.6% | 32.6% | 50% | 95.6% | 36.1% | 50.5% | 16.4% | 4.43% (active) | 15.9% | –
Cc1cc2cc3cc(C)c(N(C)C)cc3[n+](C)c2cc1N(C)C | 28.3% | 51.6% | 25.4% | 30% | 10.9% | -34.6% (active) | -5.03% (active) | 25.8% | 26.7% | -19.2% (active) | 24.2% | 44.7% | 19.9% | 57.1% | 25% | 11.7% | 16.6% | 9.99% (active) | 41.2% | –
COc1cccc(/C=C\C(=O)c2ccccc2)c1 | 86.7% | 76.7% | 85% | 87% | 78% | 87.6% | 81.2% | 92.4% | 74.4% | 90.1% | 53.8% | 31% | 83.4% | 88.5% | 50.2% | 60.4% | 77.5% | 87.7% | 85.1% | –
COc1cccc(-c2cn3c(ccc4ccccc43)n2)c1 | 49.8% | 43.9% | 56.4% | 25.8% | 17.8% | 64.2% | 15.9% | 55% | 44.4% | 11.4% | 39% | 13.2% | 36.9% | 44.9% | -5.05% (active) | 56% | 10.6% | 12.5% | 30.2% | 58.7%
